# Assay results as given in PubChem BioAssay (NCI).
# Compounds without any hit were thinned out: in the full panel of roughly 83,000, 20% have a hit.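 The test compound was applied at a single concentration to cells in 96-well plates for 48 hours, and percent growth was recorded.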 Unmarked numbers belong to inactive results. Calls of active or inactive are those of the source. Rule for the calls: active = growth percent below 10; inactive = the rest.
# System: MALME-3M melanoma
# Assay: NCI-60 one-dose screen, 48 h (100 = growth as untreated, 0 = no growth, -100 = all killed)
# Details: 10 µM
row,Compound,growth
1,CCNCCCCNCCCCNCCCCNCCCCNCC,-12.6% (active)
2,CC1=CC(C)(C)NC(=S)N1c1ccc(S(=O)(=O)O)c2cccc(S(=O)(=O)O)c12,115%
3,O=c1[nH]cc(Cl)cc1O,91.2%
4,CC(C)=NNc1ccc([N+](=O)[O-])cc1[N+](=O)[O-],159%
5,CC1CC(O)CC(C)(C)C1 (stereo unspecified),97.4%
6,CCOC(=O)CNN,103%
7,CCOC(=O)c1ccc(NC(=S)P(=O)(c2ccccc2)c2ccccc2)cc1,108%
8,O=C(Nc1cccc(NC(=O)Nc2cc(C(F)(F)F)ccc2Cl)c1)Nc1cc(C(F)(F)F)ccc1Cl,2.44% (active)
9,COc1cc(-c2ccc(NC(=O)NC3CC3)c(OC)c2)ccc1NC(=O)NC1CC1,102%
10,Oc1ccc2c(c1)OCC1(O)Cc3cc(O)c(O)cc3C21 (stereo unspecified),88.8%
11,COc1ccc(Oc2c(I)cc(CC(NC(C)=O)C(=O)O)cc2I)cc1 (stereo unspecified),88.4%
12,CCCCC/C=N/Nc1nc(C)cc(=O)[nH]1,103%
13,CN(C)C(C)(C)CC(C)(C)C,94.2%
14,CN(C)C(=O)Oc1cccc([N+](C)(C)C)c1,131%
15,CC12CC3CC1C(C(=O)O2)C3C(=O)O (stereo unspecified),94.2%
16,CCN(CC)c1ccc2nc3ccc(=[N+](CC)CC)cc-3oc2c1,-48.6% (active)
17,O=C(NC1CCCCC1)OCc1c(COC(=O)NC2CCCCC2)c(-c2ccc(Cl)c(Cl)c2)n2c1CCC2,31.8%
18,N#CCCN(CCCN1CCOCC1)CN1C(=O)c2ccccc2C1=O,87.6%

# System: MDA-MB-231 breast
# Assay: as above
# Details: 10 µM
row,Compound,growth
1,CC(=O)OC1CC2C(C)(C)OC3CC(=O)OCC32C2CCC3(C)C(=CCC3c3ccoc3)C12C (stereo unspecified),115%
2,CCC(O)CC(CC)CO (stereo unspecified),108%
3,CC(=Nc1ccccc1)C1=C(O)C(Cc2cccc(F)c2)NC1=O (stereo unspecified),25.9%
4,Cc1c(O)cccc1O,96.5%
5,CC1CCCCN1C(=S)Nc1ccc(S(=O)(=O)N2CCCCC2)cc1 (stereo unspecified),119%
6,C=C1CC/C=C(\C)C(=O)C[C@@H]2[C@@H]1CC2(C)C,125%
7,N#C/C(=C\c1cc(O)c(O)c(O)c1)C(N)=O,102%
8,C#CCSc1nnnn1-c1ccc(Br)c(C)c1,98.4%
9,Brc1cnc2ccccc2c1,113%
10,O=C1C=C(O)C(=O)C=C1O,104%
11,COC(=O)Nc1nc2ccc(C(=O)c3ccc(F)cc3)cc2[nH]1,26.5%
12,CCOC(=O)C1=C(C)NC(=O)NC1c1cccs1 (stereo unspecified),110%
13,CCOC(=O)Nc1cc2c(c(N)n1)N=C(c1ccccc1)CO2,13.6%
14,COC(=O)c1cccnc1,100%
15,O=[N+]([O-])c1cccc(C(F)(F)F)c1,98%
16,CC(=O)Cc1ccc(-c2ccccc2)cc1,95.9%
17,Cc1ccc(C(=O)NC2c3ccccc3Oc3ccccc32)cc1,58.4%
18,CC1(c2ccccc2)NC(=O)NC1=O (stereo unspecified),111%
19,COc1cc2c3c(n(C)c(=O)c2cc1OC)-c1cc2c(cc1C3=O)OCO2,97.1%

row,Compound,growth
1,O=[N+]([O-])c1ccc(-c2ncc(-c3ccc(Br)cc3)o2)cc1,119%
2,CCNCCCCNCCCCNCCCCNCCCCNCC,109%
3,CC1=CC(C)(C)NC(=S)N1c1ccc(S(=O)(=O)O)c2cccc(S(=O)(=O)O)c12,98.3%
4,O=c1[nH]cc(Cl)cc1O,77.8%
5,CC(C)=NNc1ccc([N+](=O)[O-])cc1[N+](=O)[O-],82.4%
6,CC1CC(O)CC(C)(C)C1 (stereo unspecified),105%
7,CCOC(=O)CNN,107%
8,CCOC(=O)c1ccc(NC(=S)P(=O)(c2ccccc2)c2ccccc2)cc1,109%
9,O=C(Nc1cccc(NC(=O)Nc2cc(C(F)(F)F)ccc2Cl)c1)Nc1cc(C(F)(F)F)ccc1Cl,1.95% (active)
10,COc1cc(-c2ccc(NC(=O)NC3CC3)c(OC)c2)ccc1NC(=O)NC1CC1,71.1%
11,Oc1ccc2c(c1)OCC1(O)Cc3cc(O)c(O)cc3C21 (stereo unspecified),93.2%
12,COc1ccc(Oc2c(I)cc(CC(NC(C)=O)C(=O)O)cc2I)cc1 (stereo unspecified),78.8%
13,CCCCC/C=N/Nc1nc(C)cc(=O)[nH]1,95.2%
14,CN(C)C(C)(C)CC(C)(C)C,101%
15,CN(C)C(=O)Oc1cccc([N+](C)(C)C)c1,91.1%
16,CC12CC3CC1C(C(=O)O2)C3C(=O)O (stereo unspecified),109%
17,CCN(CC)c1ccc2nc3ccc(=[N+](CC)CC)cc-3oc2c1,-12.1% (active)
18,O=C(NC1CCCCC1)OCc1c(COC(=O)NC2CCCCC2)c(-c2ccc(Cl)c(Cl)c2)n2c1CCC2,42.3%
19,N#CCCN(CCCN1CCOCC1)CN1C(=O)c2ccccc2C1=O,113%
